In all, about 96,000 compounds went through this assay and fewer than 10 were called active.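 How the source made its calls: active means activation factor of at least 2 at 5 µM in the primary screen; inactive means the rest.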 Only a sample is shown.
Each compound was assayed against Cytochrome P450 2C19 (Homo sapiens) (UniProt P33261) (assay: human CYP2C19 activators, primary screen, biochemical, luminescence (AID 1025;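 further: 0 = wells with 2.5 mM tranylcypromine and 1 = vehicle-only wells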)). Settings: recombinant CYP2C19, luciferin-H EGE luminescence; at 5 µM; stronger effect = higher value; 0 = fully inhibited enzyme, 1 = untreated enzyme.
Cytochrome P450 2C19 (Homo sapiens), sequence (P33261 whole entry, looked up): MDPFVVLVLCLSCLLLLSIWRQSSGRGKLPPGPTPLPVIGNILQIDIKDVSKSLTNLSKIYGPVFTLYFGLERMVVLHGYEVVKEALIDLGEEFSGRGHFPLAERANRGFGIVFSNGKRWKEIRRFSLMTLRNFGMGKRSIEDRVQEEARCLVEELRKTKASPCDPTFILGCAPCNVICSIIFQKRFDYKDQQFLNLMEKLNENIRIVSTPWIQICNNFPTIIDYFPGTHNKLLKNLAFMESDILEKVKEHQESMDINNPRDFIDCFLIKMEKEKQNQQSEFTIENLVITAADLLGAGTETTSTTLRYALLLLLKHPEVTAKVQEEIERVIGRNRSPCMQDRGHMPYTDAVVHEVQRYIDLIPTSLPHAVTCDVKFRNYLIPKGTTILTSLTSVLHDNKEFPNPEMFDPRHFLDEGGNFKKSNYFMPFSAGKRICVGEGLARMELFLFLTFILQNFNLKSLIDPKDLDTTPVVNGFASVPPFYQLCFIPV

Activation factor, inactive:
CCc1ccc(CNC(=O)C2CCCN(c3nc4ccccc4o3)C2)cc1 (stereo not drawn) 0.3
CCn1cc(C(=O)N/N=C(/C)c2ccc(F)cc2)c(=O)c2cc(F)c(N3CCCC3)cc21 0.6
O=C(Nc1cccc(-c2nc3ncccc3o2)c1)c1ccco1 0.9
COc1ccccc1NC(=O)[C@H](COCc1ccccc1)NC(=O)OC(C)(C)C 0.5
CN=C1SC(CC(=O)Nc2ccc(C(=O)O)cc2)C(=O)N1C (stereo not drawn) 1
O=C(c1ccco1)N1CCN(C(=O)C2CCCN(S(=O)(=O)c3cccc4nsnc34)C2)CC1 (stereo not drawn) 1
COc1ccc(NC(=O)Cn2c(-c3ccc(OC)cc3)cn(-c3ccc(C)cc3)c2=O)cc1 1
O=C(N/N=C/c1ccc(O)cc1)/C(=C/c1ccc([N+](=O)[O-])cc1)NC(=O)c1ccccc1 0.9
CSc1ccc(C#N)cc1NC(=O)c1cccc(Cl)c1 0.8
Cc1ccc(S(=O)(=O)N(CC(=O)NCCSC2CCCCC2)c2ccccc2F)cc1 1
CC(c1ccco1)N(C(=O)COc1ccccc1[N+](=O)[O-])c1ccccn1 (stereo not drawn) 0.6
C=CCn1c(SCC(=O)NCc2ccccc2)nnc1-c1cc(Br)ccc1O 0.1
O=C(Nc1nccs1)c1cc(S(=O)(=O)N2CCOCC2)c(Cl)cc1Cl 0.9
CC(C)CCOc1ccc(C(=O)C[N+]2(C)CCOCC2)cc1 0.9
O=C(N/N=C/C=C/c1ccccc1)C1CC1(c1ccccc1)c1ccccc1 (stereo not drawn) 1.2
COCCNC(=O)COc1ccccc1C 1
COc1ccccc1NC(=O)COc1ccc(C(=O)OCC(=O)N(C(C)C)C(C)C)cc1OC 0.4
CCCN1Cc2cccc(C(=O)Nc3ccc(S(=O)(=O)N4CCCCCC4)cc3)c2C1=O 0.8
Cc1cccc(C)c1-n1c(C)cc(/C=C2\C(=O)NN(c3ccccc3)C2=O)c1C 0.6
Cc1ccc(SCCC(=O)OCC(=O)Nc2ncc(Cl)cc2Cl)cc1 0.8
COc1ccc(NCc2nnc(SCc3ccccc3)n2-c2ccc(OC)cc2)cc1 0.1
COc1ccc(-c2cc3nc(C)c(CCC(=O)NC(C)CCc4ccco4)c(C)n3n2)c(OC)c1 (stereo not drawn) 0.7
O=C(COc1cc(Cl)c(Cl)cc1Cl)NC(=O)NC1CCCC1 1.1
CCCCCN1CC(O)=C(c2nc(-c3ccc(Cl)cc3)cs2)C1=N 0.9
Cc1ccc(-n2c(SCC(=O)NCc3ccc4c(c3)OCO4)nnc2-c2cccnc2)c(C)c1 0.7
CCCCNC(=O)CSc1nc2ccc(NC(=O)CSc3nnc(COc4ccccc4C)n3C)cc2s1 0.8
CSc1nc2ccccc2cc1/C=C(\C#N)c1ccc(Cl)cc1Cl 0.9
Cc1nnc(SCC(=O)Nc2ncc3c(n2)CC(C)(C)CC3=O)s1 1
O=C(Nc1ccc2c(c1)OCCO2)C(c1ccc(F)cc1)N1CCCCC1 (stereo not drawn) 0.4
COc1cc(C2C(C(=O)OCCC#N)=C(C)NC3=C2S(=O)(=O)c2ccccc23)cc(OC)c1OC (stereo not drawn) 0.8
CCCCN1C(=O)CC(N2CCOCC2)C1=O (stereo not drawn) 1
O=c1c2ccccc2nc2n1C1(CCCCC1)Cc1ccccc1-2 0.3
Cc1ccc(OCc2nnc(NC(=O)OCC(C)C)s2)cc1 0.9
Cc1csc(=NC(=O)c2ccccc2)n1CCO 0.5
CSC1=N/C(=C\c2ccc3c(c2)OCO3)C(=O)S1 1
CC(C)(C)c1cc2cccnc2n1Cc1cccc(F)c1 0.9
CCNC(=S)Nc1cccc(Cl)c1C 0.5
CN1CCN(c2ccc([N+](=O)[O-])c(Sc3nc4ccccc4[nH]3)c2)CC1 0.7
CC/C(C)=N/Nc1nc2sc3c(c2c(=O)[nH]1)CC(C)(C)OC3 0.6
CCC(=O)Nc1ccc(C(=O)Nc2cccc(OC)c2)cc1 1
C=CCn1c(SCC(=O)c2c(N)n(C)c(=O)n(C)c2=O)nc2sc(CC)cc2c1=O 1
COc1ccc(-c2nc3ccccc3n2CCC(C)C)cc1OC 0.4
CC(C)Oc1ccc(C(=O)NC(C)(C)CO)cc1 1
COc1ccc(C(=O)Nc2ncc3c(n2)-c2ccccc2CC3)cc1 0.9
O=C(Nc1cccc2ccccc12)c1onc2c1CCCC2 0.9
FC(F)(F)c1ccc2nnc(-c3c(Cl)cccc3Cl)n2c1 0.7
Cc1cc(C(=O)OCC(=O)Nc2ccc(F)c(F)c2)c(C)o1 0.1
Cc1nnc(SCC(=O)NC(=O)NC2CCCC2)n1N 1
Cc1ccc(-c2csc(N(Cc3ccco3)C(=O)c3cccs3)n2)cc1 0.3
O=C(c1ccccc1Oc1ccccc1)N1CCN(c2ccc(F)cc2)CC1 0.1
O=C1N=C(N2CCCC2)S/C1=C\c1cccc(Br)c1 0.4
Cc1noc(C)c1COC(=O)c1cc2ccccc2cc1O 0.1
Cc1nnc(OCC(=O)NCCC2=CCCCC2)c2ccccc12 0.4
CCOCCCNC(=O)C(NC(=O)CNC(=O)c1ccccc1)c1ccc(C)cc1 (stereo not drawn) 1.1
Nn1c(SCC(=O)NC2CCCC2)nnc1-c1ccccc1F 0.8
CCN(CC)Cc1csc2ccc(Br)cc12 0.9
CN(C)c1ccc(CNC2C3CC4CC(C3)CC2C4)cc1 (stereo not drawn) 0.2
FC(F)(F)c1cccc(-c2cc3ccccc3nc2N2CCCC2)c1 0.8
COc1ccc2[nH]c(=O)c(CNc3ccc(C)c(C)c3)cc2c1 0.8
Cn1nc(C(F)(F)F)c(C(=O)Nc2cccc(C(F)(F)F)c2)c1SCc1ccc(Cl)cc1 0.1
Cc1ccc(/C=N\n2c(-c3ccccc3)n[nH]c2=S)s1 1
CCCCCCOc1ccc(OC(=O)c2cccnc2)cc1 0.8
O=S(=O)(c1cnccc1N1CCN(/N=C/c2ccc(Br)cc2)CC1)N1CCCCC1 1.1
CCC(C)NC(=O)c1c(N)n(/N=C/c2cccs2)c2nc3ccccc3nc12 (stereo not drawn) 0.9
Cc1ccc(C(=O)N2CCN(C(=O)N3CCOCC3)CC2)cc1 0.9
Cc1cccc(NC(=O)/C(=C\c2ccco2)NC(=O)c2ccccc2)c1 0.9
CC(C)Oc1ccc(CCc2n[nH]c(=S)n2Cc2ccccc2)cc1 0.8
CCOC(=O)/C(=C\c1ccc([N+](=O)[O-])cc1)C(=O)c1cc(C(C)=O)c(Nc2ccccc2)s1 0.4
CCOc1cccc(SCc2noc(C(=O)NC(C)C)c2C(=O)O)c1 0.9
Cc1cccc(C(=O)NCCCN2CCCC2=O)c1 0.8
COc1ccc(C(=O)NNC(=O)c2cnccn2)cc1[N+](=O)[O-] 0.9
Cc1cc(=O)[nH]c(SCc2cccc(F)c2)n1 0.9
COc1ccc(NC(=O)/C(Cl)=C(/Cl)S(=O)Cc2ccc(C)cc2)cn1 (stereo not drawn) 0.7
COc1ccc(/C=C2\CCCC3C2=NN(C(=O)c2scnc2C)C3c2ccc(OC)cc2)cc1 (stereo not drawn) 0.7
Cc1ccccc1-n1nc(C)c2cc(C(=O)NC3CC3)sc21 0.4
Cc1onc(-c2c(Cl)cccc2Cl)c1C(=O)c1c[nH]c(C(=O)NC2CC2)c1 1
Cc1cccc(C(=O)Nc2ccc(C(=O)/C=C/c3cccs3)cc2)c1 1
CCOc1ccc(S(=O)(=O)NCCSc2ccccc2)cc1 0
CN(C)S(=O)(=O)c1ccc(N2CCCC2)c(C(=O)NCc2ccccc2)c1 0.4
COc1ccc(C(=O)Nc2nc(-c3ccc(OC)cc3)c(-c3ccc([N+](=O)[O-])cc3)s2)cc1 0.9
Cc1nn(Cc2ccccc2Cl)c(C)c1NC(=O)Cn1nc([N+](=O)[O-])c(Cl)c1C 1
COC(=O)Nc1sc2nc(C)cc(C)c2c1-n1cccc1 0.8
CCCc1nnc(NC(=O)c2cccs2)s1 0.9
O=C1Nc2ccc(Br)cc2/C1=N/N=C/C1=C(N2CCOCC2)C(=C\c2ccccc2)/CC1 1
O=C(N/N=C\c1cccc(Br)c1)c1ccccc1-n1cccc1 0.3
CC(=O)N1Cc2ccccc2CC1C(=O)O (stereo not drawn) 1.2
O=C(c1cccc(N2CCCC2=O)c1)N1CCOCC1 1.1
Cc1nn(CCOc2ccccc2)c(=O)n1-c1ccccc1F 0.5
O=C(NCc1ccccc1)[C@@H]1CSC2c3ccccc3C(=O)N21 (stereo partly drawn) 0.2
N=c1ccn(CC(=O)NC(N)=O)c2ccccc12 1.1
CCC(=O)c1c[nH]c(C(=O)NCC2CCCO2)c1 (stereo not drawn) 1
COc1ccc(Nc2nc(Cl)nc(NCc3ccco3)n2)cc1 1
CN(C)/C=C/C(=O)c1ccccc1F 1.1
C=CCn1c(Cn2nnc3ccccc32)nnc1SCC(=O)N/N=C/c1cc(Br)cc(OC)c1O 0.8
COC(=O)CCSc1cc([N+](=O)[O-])cc2c1c(C1OCCS1)nn2-c1ccccc1 (stereo not drawn) 0.9
NC(=O)c1nsc(C(=O)N(CC(=O)NCc2ccc(F)cc2)Cc2ccco2)c1N 0.8
CCNC(=O)NC(=O)C(C)OC(=O)c1cc(S(=O)(=O)N2CCCCCC2)ccc1OC (stereo not drawn) 0.3
CCOC(=O)c1c(-c2ccccc2)csc1NC(=S)NC(=O)c1ccccc1 1.1

— PubChem BioAssay AID1025 (Sanford-Burnham Center for Chemical Genomics, 2008)
